Source: ChEMBL document CHEMBL3988442, “University of Dundee, Small-Polar-MMV Screening Library” (2021)

What follows are molecules tested against AMP-activated protein kinase, AMPK (Homo sapiens) (UniProt P54646+O43741+P54619+Q9UGJ0+Q9Y478+Q13131+Q9UGI9) (assay: AMP-dependent Kinase enzyme assay. An in vitro enzyme assay that detects ADP turnover that is directly proportional to AMPK activity. This uses naive AMPK that is activated during the assay with MK-8722). Conditions: 30 µM.
Type: functional
Set-up: scale not given: direction of the effect not stated beside the values

Structure (SMILES)	Percent Effect
CC1(C)OC(=O)N(CCCC(=O)c2ccc(F)cc2)C1=O	-8.28%
Cc1ccc(-c2ccccc2CC2(C(=O)NC(C)C)CCCNC2)cc1 (stereo not given)	6.43%
COc1nccc(N2CC[C@H](CO)[C@@H](O)C2)c1C#N	-6.05%
Cc1cc(C(=O)N2CC[C@H](N3CCN(C)CC3)[C@H](CCCO)C2)n(C)n1	10.5%
CCNC(=O)[C@@H]1C[C@H](N)CN1C(=O)c1c[nH]c2ccccc12	6.06%
Cc1noc(C)c1CC(=O)N1CCCC(n2ccnc2C)C1 (stereo not given)	-4.43%
CCCC1COCCN1Cc1ccc(NC(C)=O)cc1 (stereo not given)	-4.72%
c1ccc(OCCCn2ccnc2-c2cn(C3CCNCC3)nn2)cc1	-1.92%
Clc1snnc1CN(Cc1cccs1)C1CC1	3.68%
COCCN(C)c1cnn(C)c(=O)c1Br	-10.9%
CC(C)(C)C(=O)NCCc1cc(N2CCOCC2)nc(NC2CC2)n1	17.4%
CN(C)c1nc(CNC(=O)Nc2cccc([S+](C)[O-])c2)cs1 (stereo not given)	5.35%
CCC(=O)NC1CCCN(c2cncc(OCc3ccccc3)n2)C1 (stereo not given)	5.23%
O=C(NCCc1cc(N2CCOCC2)nc(N2CCCC2)n1)C1CC1	13.9%
O=C(NC1CCN(C2CC2)C1)c1cn(-c2ccc(F)cc2)nn1 (stereo not given)	-3.53%
CCCNc1cc(-c2c[nH]nc2C2CCN(C(=O)C3CCC3)C2)ccn1 (stereo not given)	43.5%
CCN(CC)S(=O)(=O)c1ccc(NC(=O)C(C)(C)C)cc1	3.46%
O=C(C1CCOC1)N1CCN(CC2CC2)c2ccccc21 (stereo not given)	5.43%
Cc1nccc(C2(C)CCCNC2)n1 (stereo not given)	13.7%
O=C(NCCS(=O)(=O)N1CCN(c2ncccn2)CC1)c1ccccc1	-4.77%
